# PMC7819943, “Rice protein-binding microarrays: a tool to detect cis-acting elements near promoter regions in rice”
# In all, about 68,000 sequences were measured (“fluorescence intensity (a.u.)”: median about 9,100, highest 2% from about 16,000 on). This excerpt belongs to a sample that is enriched for the highest values.
# Target: OsWRKY34 (Oryza sativa, UniProt Q0JBA9 1-250)
# Assay: protein-binding microarray (RPBM); PBS, 2% BSA, 51.3 ng/ul salmon testes DNA, 50 uM zinc acetate, 200 nM TF, 25 C, 1 h; high values mean tight binding
# Conditions: protein: recombinant; tags: N-terminal polyhistidine and DsRed monomer fusion (pET32a); label: CyDye5-dUTP incorporated in the synthesized complementary strand; 3' TTTTT single-stranded linker to array surface; dsDNA, one strand shown
# Outline: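 Per-feature fluorescence intensity (arbitrary units), read on an Axon 4000B scanner, is the binding signal. Transcription factors carrying an N-terminal polyhistidine tag and DsRed fusion were expressed in E. coli BL21-CodonPlus and purified on Ni–NTA. A custom Agilent array, made double-stranded by primer extension with Cy5-dUTP and blocked with 2% BSA, was incubated with 200 nM protein in PBS, 2% BSA, salmon testes DNA and 50 µM zinc acetate at 25 °C for 1 h and then washed.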
# Sequence of OsWRKY34 (Q0JBA9 entry or part of it): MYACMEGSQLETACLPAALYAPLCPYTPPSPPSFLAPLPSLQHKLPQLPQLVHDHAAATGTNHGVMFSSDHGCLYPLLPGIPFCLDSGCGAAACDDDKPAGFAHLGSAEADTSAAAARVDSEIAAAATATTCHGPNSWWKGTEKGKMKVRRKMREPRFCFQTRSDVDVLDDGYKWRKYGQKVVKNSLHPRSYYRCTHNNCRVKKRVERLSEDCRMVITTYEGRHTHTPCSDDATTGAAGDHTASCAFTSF
row,Sequence,binding signal
1,TTTCTTGGTTCCTGTGTCTAAGCCAGCTGTAAACTTACAACGGAGTCACCTAGTGCAG,8450 fluorescence intensity (a.u.)
2,CTTTGGCTTCTTGCCTACCGCGTTCTTGGTGATCGTTGGTCGGAGTCACCTAGTGCAG,8270 fluorescence intensity (a.u.)
3,CCTTTTCAAGTATTATTGCTGTTTGATTCATCTCTCTTTGCGGAGTCACCTAGTGCAG,9510 fluorescence intensity (a.u.)
4,GGCCTCCTTCATCACGCCCTGGATCTCACTGACTAAAAACCGGAGTCACCTAGTGCAG,8030 fluorescence intensity (a.u.)
5,GCAGCAGGGAGGTGGGGCGCAGGAGGAAGAAGAAGAGGGACGGAGTCACCTAGTGCAG,13300 fluorescence intensity (a.u.)
6,AAACGGTGCGTTTTTTGCAAAAAAATTCTATAGGAAAGTTCGGAGTCACCTAGTGCAG,63900 fluorescence intensity (a.u.)
7,CATTAGACCCTGAGGTTTTTGACTAGGCAGCCCACTTGTCCGGAGTCACCTAGTGCAG,9040 fluorescence intensity (a.u.)
8,GTGCTACTCCATATACGTATGGCTGGTTTGGTTGGTTGAGCGGAGTCACCTAGTGCAG,21400 fluorescence intensity (a.u.)
9,TATATATATATATATATATAGATTTATTGACATCTATATGCGGAGTCACCTAGTGCAG,9230 fluorescence intensity (a.u.)
10,TGTCTACATACGCTCAATCCATTATTCCCCTATTACATCACGGAGTCACCTAGTGCAG,9500 fluorescence intensity (a.u.)
11,CCGGTGGGGTGGGGAATTCGGCGGAGGAAGACGACGACGACGGAGTCACCTAGTGCAG,9250 fluorescence intensity (a.u.)
12,AACCTCTACTGCTCCATATATTTTCTTTCTGTCAGCCCATCGGAGTCACCTAGTGCAG,11200 fluorescence intensity (a.u.)
13,CACAATAGACCACCCGAAACCACATCTTCAACACTTCAATCGGAGTCACCTAGTGCAG,8530 fluorescence intensity (a.u.)
14,GCTTGGTCTATAAGTTGCTGCTCTGCCCTGCTCGGCCTCACGGAGTCACCTAGTGCAG,12000 fluorescence intensity (a.u.)
15,GTGGCCTTTGGGAGCGGTGACCTGCTGCTCCATCCTTCATCGGAGTCACCTAGTGCAG,9620 fluorescence intensity (a.u.)
16,GCAGTTTAACTTTGACCAAAGTCAAAATATTTTATAATTTCGGAGTCACCTAGTGCAG,8930 fluorescence intensity (a.u.)
17,ACAATTAACACACGTAAACACTATCTGCTATTGTAAAAAACGGAGTCACCTAGTGCAG,8460 fluorescence intensity (a.u.)
18,GGAGGAGGGGTGGGGTGTTGAGCCCTGGAGAAGCCACCGCCGGAGTCACCTAGTGCAG,21000 fluorescence intensity (a.u.)
19,GACTTTTTATCCAACGTTTGACCATTCGTCTTATTCAAAACGGAGTCACCTAGTGCAG,10300 fluorescence intensity (a.u.)
20,ATAGGTAGATTGTTGGTGATGCTCTAAGGGTGGGTTTTGACGGAGTCACCTAGTGCAG,13400 fluorescence intensity (a.u.)
21,CAACGAGGAGCGATGCATATCTAGCAGTTTTGTTTTTCATCGGAGTCACCTAGTGCAG,8420 fluorescence intensity (a.u.)
22,CTGGTGGTCGGTTCAGTCGGGCGGGCGGGCGGGCTCACCGCGGAGTCACCTAGTGCAG,22800 fluorescence intensity (a.u.)
23,CCAACCGCCGCGCCGCTTCGCTGTCTTCACCGTGCCGCTCCGGAGTCACCTAGTGCAG,8620 fluorescence intensity (a.u.)
24,CCATCACTAGAGCCTTTTGCCTTTGCTTGCACAATTACATCGGAGTCACCTAGTGCAG,8850 fluorescence intensity (a.u.)
25,GGCGGCGGCGGAGGAGGAGGAGGGGAGGGGAGCACGAGCGCGGAGTCACCTAGTGCAG,17400 fluorescence intensity (a.u.)
26,ATCCGTGTATTATAGCGTTTCGTAGTAGTATTTTTATGTCCGGAGTCACCTAGTGCAG,9280 fluorescence intensity (a.u.)
27,CCGTTGACTTTTTAGTACATGTTTAACCGTTCGTCTTATTCGGAGTCACCTAGTGCAG,38600 fluorescence intensity (a.u.)

row,Sequence,binding signal
1,TTCTTGGCTTGGCTCCTCTGGTGTTCTTGTGCTCTGGGTTCGGAGTCACCTAGTGCAG,9970 fluorescence intensity (a.u.)
2,GAGCTCCAAAGCTACGGTTTTTTTTTCTCTTTCTTTCTCACGGAGTCACCTAGTGCAG,9080 fluorescence intensity (a.u.)
3,TATTTGTCATTCGCTGTCTATGACATATGAGCCCTCATGTCGGAGTCACCTAGTGCAG,8280 fluorescence intensity (a.u.)
4,GGGGTGTGTGTGCTCGGCTACTCCGGTGGGTCGGGTCTGGCGGAGTCACCTAGTGCAG,12700 fluorescence intensity (a.u.)
5,AGTGTTCTAGACTTACGGGTTACGGTTTTTTTTGTTAGAGCGGAGTCACCTAGTGCAG,8090 fluorescence intensity (a.u.)
6,CCTCATGATGATGCCGAACGTCTCGACATTGACCGCGCCCCGGAGTCACCTAGTGCAG,9370 fluorescence intensity (a.u.)
7,GCTTGCTCCAGGTGACCCAACTTTTCCATTTCCATGCATTCGGAGTCACCTAGTGCAG,11300 fluorescence intensity (a.u.)
8,TTTGTCGTTGCTTCCCTTCTTGGAGACCTTGCCTTGAAGACGGAGTCACCTAGTGCAG,8090 fluorescence intensity (a.u.)
9,CTGCGGGAGGACGGGTCCGGGGCGGGGTCCGGGTCGGTGCCGGAGTCACCTAGTGCAG,9780 fluorescence intensity (a.u.)
10,CTTTTCCCCGCGGCCATCCCCGTCGCCCCACCGCCGCCGCCGGAGTCACCTAGTGCAG,11200 fluorescence intensity (a.u.)
11,GATTGAGTGTGCCCGTGTGAGATAGAATCTTTTTGCCCTTCGGAGTCACCTAGTGCAG,8930 fluorescence intensity (a.u.)
12,GACCTGAAGTTCTCGTTGTGTTGGCCTGCGTTTTTATCTGCGGAGTCACCTAGTGCAG,16800 fluorescence intensity (a.u.)
13,ACTTTATCTTTGCCGCCGGCCGCCACAACTGCTTCTACGGCGGAGTCACCTAGTGCAG,9180 fluorescence intensity (a.u.)
14,ATTTCAGGCCCACTAGTCCGCTCTTCCTCTTCTTTTTTTTCGGAGTCACCTAGTGCAG,9840 fluorescence intensity (a.u.)
15,ATATTCCCTCCGTTTTGAAATGTTTGACGCCGTTGACTTTCGGAGTCACCTAGTGCAG,17000 fluorescence intensity (a.u.)
16,TTAGGTCGGGTTTTTCCCGTTTCTCGTTTCTATGGCGATGCGGAGTCACCTAGTGCAG,8750 fluorescence intensity (a.u.)
17,CACCGTTGACTTTTTGACCAACGTTTGACCCTTTGTTTTACGGAGTCACCTAGTGCAG,57700 fluorescence intensity (a.u.)
18,GTTGGTTTTGGGGTTTTGGAGCGTTGCGGATTGCCACGGCCGGAGTCACCTAGTGCAG,10300 fluorescence intensity (a.u.)
19,TTTTTTTCTGGGGTTGCTTAGAATGGTACTAACTATGATTCGGAGTCACCTAGTGCAG,8900 fluorescence intensity (a.u.)
20,GGAGGGTGCGACAGCCCAATGTATCACTTGCGTTTGTATCCGGAGTCACCTAGTGCAG,8230 fluorescence intensity (a.u.)
21,TTCCTTTTTCATCTTCTTTTCACATTTTTTCTTTATTTTTCGGAGTCACCTAGTGCAG,12400 fluorescence intensity (a.u.)
22,GTTTACATGTGTAGATCTAATGATGCGTTCAATCTAGTTTCGGAGTCACCTAGTGCAG,8860 fluorescence intensity (a.u.)
23,ACATCCCCGACCCGCCCCGCCTCACCGGTCATTCGCAGCCCGGAGTCACCTAGTGCAG,9440 fluorescence intensity (a.u.)
24,ACTCGCGATATGCTTGTAACTTGGTTTGGTATTCCATTCTCGGAGTCACCTAGTGCAG,9670 fluorescence intensity (a.u.)
25,TTCTTTTGCCGTGCTCCCAGATTCTCCGGTCGCCACGACTCGGAGTCACCTAGTGCAG,8590 fluorescence intensity (a.u.)
26,TCGTTTTTCTCTTTAGTGTGTGTGTGTTGCGTTTTTGCAACGGAGTCACCTAGTGCAG,10300 fluorescence intensity (a.u.)
27,TTTTTAATAGATGACGCTGTTGACTTTTTCCCACATGTTTCGGAGTCACCTAGTGCAG,24200 fluorescence intensity (a.u.)
